# Laboratory results published in the supplement of paper PMC6555819.
# Assays:
# Experiment in all cases: PBM binding z-score (relative to random genomic background probes); higher = stronger binding; sequences stand for … in GC…GCGATTGACAGCGTAGAATGAAGG
# [1] = tested on: RARb homodimer (NR concentration 270 nM)
# Summary of the method: (§1)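 The probes on custom Agilent 4×180K protein-binding microarrays were double-stranded, with 34-nt variable regions bearing direct-repeat seeds, single-nucleotide variants, half-site ablations and random human genomic background sequences. Incubation lasted 1 h with ligand-free nuclear receptor dimers in PBS pH 7.4, 2% milk, 0.02% Triton X-100, 1 mM DTT, 0.2 mg/mL BSA and 0.4 mg/ml salmon testes DNA. Antibodies against each partner (one per run) detected bound dimers, and fluorescence scans were regression-normalized. Binding z-scores take the random background probes as reference.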
# [2] = tested on: RARg:RXRa (NR concentration 270 nM, RXRa partner concentration 90 nM)
# Summary of the method: as §1
# [3] = tested on: RARg homodimer (NR concentration 270 nM)
# Summary of the method: as §1
# [4] = tested on: RXRa DBDmut IVT, anti-RXR (DBD mutation: RXRa K156A/R161A, NR concentration 90 nM)
# Summary of the method: as §1
# [5] = tested on: RXRa homodimer (NR concentration 180 nM)
# Summary of the method: as §1
# [6] = tested on: THRa:RXRa (NR concentration 90 nM, RXRa partner concentration 90 nM)
# Summary of the method: as §1
# [7] = tested on: THRa homodimer (NR concentration 90 nM)
# Summary of the method: as §1
# [8] = tested on: VDR homodimer (NR concentration 270 nM)
# Summary of the method: as §1
Sequence,PBM binding z-score [1],PBM binding z-score [2],PBM binding z-score [3],PBM binding z-score [4],PBM binding z-score [5],PBM binding z-score [6],PBM binding z-score [7],PBM binding z-score [8]
CGTCCAAGGTCAGTAGGTCAGTGAAAGCGACGTG,4.74,5.95,6.1,2.72,4.05,3.35,1.74,1.94
ATCTCTAGGTAAGACTCAGTTCAGTGCAGAACGC,0.696,0.23,0.29,0.644,0.206,0.914,0.919,1.71
GCGACTGGGGCGTCAGCAGGTTACCATAACTTAA,0.457,0.162,-0.368,-0.119,0.154,0.661,-0.199,-0.488
TAGCCTACGTCATTGGGCCAGTATAGTACGCATC,-0.397,-0.281,-0.0336,-0.739,-0.232,-0.688,-0.62,-0.718
TGAATGAGGATAAAGATCAGGGAACGTGGCGTCG,-0.895,0.0209,0.399,-0.871,-0.0726,1.33,0.0902,-0.316
TCTTGTAGATCAATACAGGTTAAGAAAGTGCGCT,0.644,0.423,0.26,1.25,0.787,1.46,-0.0772,0.463
TCATATAGGTAATACAGGTGATAGTCGGCATCTA,0.0336,0.618,0.526,1.57,0.945,0.371,0.0861,-0.0181
TCTAGTTGGTAAAAGGTCACACACTCGAAATGCG,5.28,6.21,5.8,2.17,6.64,4.08,2.3,2.75
AGAATGAGGTTATTAAGATAAGGGAATTGCGGTC,0.848,1.41,0.946,1.84,1.8,1.95,0.273,0.849
CTACCACGGTGAACAAGGTCGTTGATTACTATTC,1.3,0.591,0.651,1.04,0.823,1.93,1.4,2.12
TTTTGTAGATCAAAGGTTAAGAAAGCCGAAGCCT,1.49,1.74,0.912,-0.536,3.39,1.3,-0.617,-0.0263
ATCTCTAGGTAAGACTCAGTTCAATGAAGAACGC,0.915,0.919,0.623,0.822,0.539,1.29,0.873,2.32
CTCGAAAGGTCGGTTGAGGCGAGTATACGGATAA,1.33,2.36,2.23,0.644,1.72,4.02,-0.501,-0.121
CCTAGCAGGCCAGGGTCACGCAAGCATTTCGCTT,3.51,4.73,3.74,0.0811,5.81,3.6,1.62,1.53
CATACAGGGTCAGCTAGGTCAGAGTAGGGACGGC,4.28,5.09,5.08,1.93,4.95,4.07,2.33,2.85
TCATATAGGTAAACAGGTGAAATTCCGTAAGTTA,0.605,0.589,0.48,1.58,1.07,0.752,0.651,0.614
AGAATGAAGTTAAGATCAGGGAAACAGAATACAT,-0.296,0.141,0.297,-0.544,0.166,0.135,-0.599,-0.0314
CCTAGCAGGCCAGGGTCGCTCAAGCATTTCGCTT,0.411,0.213,-0.184,-0.345,0.948,1.23,-0.279,-0.195
ACTATTAGTTGAGACGAGGGCAACGGATAGGTTG,0.993,0.638,0.908,0.374,0.585,2.53,0.137,0.875

Sequence,PBM binding z-score [1],PBM binding z-score [2],PBM binding z-score [3],PBM binding z-score [4],PBM binding z-score [5],PBM binding z-score [6],PBM binding z-score [7],PBM binding z-score [8]
CCTACTGGGCCAGAAAGGTCATTGATGCCGATAA,4.36,4.7,4.43,0.0732,5.18,2.88,0.378,2.56
TCATATAGGTAAAGGTCAAAGTCGAACGATATGA,4.51,6.35,5.87,1.9,7.64,3.68,0.708,2.32
TAGCCTAGGTCAGATAGGGCCAGTATACGCTATA,1.93,2.8,3.74,-0.288,1.41,4.03,0.0301,-0.0363
ACTACAGGGTCATCGTAGGCCAGAGTACGCACAG,3.45,5.52,5.09,3.26,5.9,4.64,1.27,3.36
CGTCAAAGTTTAAGGTAACGTAACAGAAAGCAGC,0.852,0.923,1.7,1.29,0.482,3.1,3.1,-0.0381
CGTCCAAGGTCATAGGAGGTTAGTGAAGACAGAT,4.27,5.73,5.72,3.76,5.53,4.76,3.13,2.99
TAGCCTAGGTCATTCGGGCCAGTATAGTGTCGGC,3.25,3.72,4.17,1.79,3.07,3.16,1.11,1.49
CCGACTGGGGCGTAAGGTTACCATAAGCCAGCCC,1.23,0.788,0.295,-0.36,0.979,1.92,0.973,-0.426
CGAACTAGGTCTAGGACAGTGAATCTCCGCACGC,-0.234,-0.33,-0.233,0.104,-0.217,0.316,0.0986,-0.409
TCTTGTAGATCAGCAGGTTAAGAATGCTGGCCAA,0.138,-0.0809,-0.427,0.415,0.165,0.0436,-0.197,-0.438
AGAATGAGGTTTAGATCAGGGAAACAGAATACAT,-0.22,-0.0854,0.196,-0.146,-0.129,0.678,-0.242,0.0888
CCTACTGCGCCATTCAGAGGTCATTGATCATATG,3.92,3.36,2.53,1.73,3.92,3.37,2.07,3.47
CCTAGTTGGTCAGGAGGTCACACAGCGGATATGA,4.13,5.36,4.51,1.06,4.73,3.66,2.76,3.13
CGAACTAGGTCAAGGACAGTGAATCTCCGCACGC,3.01,3.95,4.49,1.42,2.57,3.25,2.14,0.847
GCTATTTGTTGAAAGGGCAACCGAATGATTCTCG,2.2,1.01,1.26,1.28,0.98,0.638,0.181,0.657
ACAGACCGGTGATGAAGGTAACTCAGGCTATCAT,-0.0627,-0.0765,0.11,-0.318,-0.04,0.648,-0.0295,-0.605
ACTTACAGGTCAACGAGGTTATAGCACGCGTATA,4.19,5.93,5.75,2.76,5.89,4.02,1.8,4.27
CTCGACAGGTCGGTTGAGGTGAGTATACGGATAA,0.715,0.769,0.825,-0.127,0.289,4.41,1.11,0.012
TCTTGCAGATCAATAGAGGTTAAGAAAGTGCGCT,1.01,0.797,0.305,0.292,1.37,2.42,-0.532,-0.0844

Sequence,PBM binding z-score [1],PBM binding z-score [2],PBM binding z-score [3],PBM binding z-score [4],PBM binding z-score [5],PBM binding z-score [6],PBM binding z-score [7],PBM binding z-score [8]
ACAGACAGGTGATAAAGGTAACTCAGGCTATCAT,0.459,0.384,0.498,-0.109,0.225,1.15,-0.0543,-0.632
TCTTGTAGATCCACAGGAGGTTAAGAAAGATCGA,0.545,0.509,0.319,0.48,0.994,0.962,0.0268,-0.139
ACAGACAGGTGATGAAGGTAATTCAGGCTATCAT,-0.0158,0.139,0.241,-0.19,0.13,0.514,0.165,-0.369
CCTGCTAGGTCAATTGTCAGCTAAAGCAGCTCGC,2.38,3.24,3.98,1.77,1.41,2.02,0.418,-0.128
TTGCCAAGGTGAGCTGAGGTCGTTGATCCAACTC,1.42,1.02,0.784,-0.052,0.78,4.62,2.03,1.75
GCTGCTAGGTCAGGTTGGTAAGCTAACGGGTACG,2.26,2.6,3.55,0.418,1.02,1.7,0.477,0.193
CAAACTAGGTCACAGAGGTCAGAGTCCGTGCGTA,5.34,6.58,7.37,3.02,6.43,4.37,2.49,4.93
CGTCCAAGGTCAATGCTTGGTCAGTGAAAGCATT,4.25,6.01,6.27,3.51,4.89,3.82,2.24,2.49
ATCCCTAGGTAACCAAGTTCAGTGAATGCCGAAC,1.97,0.484,0.374,0.841,0.841,1.79,1.02,2.77
GCTAGCAGGCCATTTAGGTCACTCAATGACGGGC,2.27,1.47,1.75,0.101,1,2.79,1.71,0.244
ATCTCTATGTAAAAGTTCAGTGAATCCCGAGGAT,2.26,1.61,1.8,1.05,1.11,0.505,0.00559,1.6
CGAACTAGGTCAGAAAAGGACAGTGAAGGATGAT,2.62,2.78,3.84,0.166,0.978,3.91,0.0421,-0.122
TCTGCTAGGTCAACGATGGTCCGCTAATCTGCTA,2.94,3.75,4.7,1.2,2.3,2.56,0.713,-0.413
CCTTACGGGTCACTGACCGGTTATAGCATTTGGA,3.25,5.43,4.56,1.45,4.82,2.56,0.389,0.995
ACTAGCAGGCCAAGTTTGGGTCACTCGAACAAAG,2.15,2.31,1.59,-0.0795,0.694,2.42,0.889,0.0508
GATACAGGGTCAGCTATAGGCCAGAGTATGGAAA,2.93,5.42,4.73,1.34,4.02,2.6,0.272,0.536
CCTTTCGGGTCACTGACAGGTTATAGCATTTGGA,3.44,5.76,4.91,2.55,5.16,4.17,2.95,1.19
CGTCCAAGGTCATAGGAGATCAGTGAAGACAGAT,3.65,5.88,6.14,4.11,6.2,3.82,2.46,3.14
